# Results as given in PubChem BioAssay AID686979 (National Center for Advancing Translational Sciences (NCATS), 2013).
# “And” between values parts separate entries of the source, which are not always exact repeats. Equal entries are not always repeated. Among all 420,000 compounds or so, about 50,000 (12%) were called active. Another 26% or so got no clear call; they are omitted. This is one part of a sample in which actives are shown more often than they occur. Unmarked numbers belong to inactive results. The call rests on the fitted dose curve; in most records, active means well fitted inhibition curve with a large enough effect; inconclusive means small, poorly fitted or top-dose-only effect; inactive means flat fitted curve, though single readings scatter.
# Test: qHTS for Inhibitors of human tyrosyl-DNA phosphodiesterase 1 (TDP1): qHTS in cells in presence of CPT; further: nearly all actives have a fitted effect of over 55% in size
# Settings: chicken DT40 Tdp1-/-;hTDP1 cells + 20 nM CPT, ATP luminescence, 48 h; series mostly up to 46.2 µM; activity change, negative = growth inhibition: at the top concentration
# Procedure, shortened: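 Chicken DT40 Tdp1-/- cells stably complemented with human TDP1 were seeded at 400 cells/well in medium containing 20 nM camptothecin, exposed to pin-transferred compounds, and grown at 37 °C for at least 48 hr. Viability was read as ATP luminescence.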
# On the % scale 0 is the no-effect control and ±100 the full control effect; potency means the concentration at half of the fitted maximal effect.
SMILES,"activity change, negative = growth inhibition [%]",Potency
O=C1NC[C@@H](c2ccccc2)OC(=O)[C@H](Cc2ccc(F)cc2)CC/C=C/C[C@H]1CC(=O)N(CCO)Cc1ccccc1,,16.4 µM (active)
O=C(Cc1coc2ccc3ccccc3c12)NCc1cccs1,-27.8,
Cn1c(=O)c(=O)n(C)c2cc(S(=O)(=O)NCCN3CCN(c4ccccc4F)CC3)ccc21,0.149,
COC(=O)C(C)Oc1ccc2c(-c3cccc([N+](=O)[O-])c3)cc(=O)oc2c1 (stereo not given),-14.6,
C=CCNC(=O)CC12CC3CC(C1)CC(CC(=O)NCC=C)(C3)C2,1.95,
O=S(=O)(NCCc1ccccn1)c1cc(Cl)cc(Cl)c1O,0.802,
Cc1ccccc1NC(=O)c1nn(-c2ccc(F)c(F)c2)ccc1=O,,inactive
COc1ccccc1N(C)S(=O)(=O)c1ccc(Cl)c(C(=O)N2CCC(C(N)=O)CC2)c1,-26.7,
O=c1ccc(-c2ccc(S(=O)(=O)Nc3ccccc3)o2)n[nH]1,-6.29,
COc1ccc(N2C(=O)CC(Sc3n[nH]c(-c4ccc(C)cc4)n3)C2=O)cc1 (stereo not given),,2.91 µM (active)
CCCCN(C(=O)CCNC(=O)NC12CC3CC(CC(C3)C1)C2)c1c(N)n(CCCC)c(=O)[nH]c1=O,-12.9,
COc1ccc(NC(=O)c2nc(-n3nc(C)cc3C)ccc2Cl)cc1Cl,-23.4,
CC[C@]1(O)C[C@@H]2CN(CCc3c([nH]c4ccccc34)[C@@](C(=O)OC)(c3cc4c(cc3OC)N(C)[C@H]3[C@@](O)(C(=O)OC)[C@H](OC(C)=O)[C@]5(CC)C=CCN6CC[C@]43[C@@H]65)C2)C1,,65.1 nM (active) and 47.3 nM (active) and 146 nM (active)
CC(C)(C)NC(=O)C(=O)NCc1ccncc1,36.2,
Cc1cccc2c(=O)n3c(nc12)CCCCC3,-29.8,
Cc1ccc(Nc2c(O)nc[nH]c2=O)cc1C,8.79,
COCCN(CCOC)S(=O)(=O)c1ccc(C(=O)Nc2nc3c(s2)CCc2ccccc2-3)cc1,,9.2 µM (active)
Cn1c(Cc2cccs2)nnc1SCC(=O)Nc1ccccc1,-14.6,
C/C(=N\NC(=O)COc1ccc(C)cc1[N+](=O)[O-])c1ccc2c(c1)OCCO2,-29.2,
COc1ccc(S(=O)(=O)N2CCN(C(=O)N(C)C)C2C)cc1 (stereo not given),25.4,
Cc1ccc(CSc2oc(-c3cccs3)nc2S(=O)(=O)c2ccc(C)cc2)cc1,,13 µM (active)
Cc1ccc(NC(=O)NC(=O)N(C2CCCCC2)S(=O)(=O)c2ccccc2)cc1,-10.3,
CCc1ccccc1OCC(=O)Nc1ccc2c(c1)OCCO2,-8.05,
Cc1sc2nc(-c3ccccc3F)oc(=O)c2c1C,3.71,
CCc1ccc(C(=O)NC(=S)Nc2ccccc2N2CCOCC2)cc1,-29.2,

SMILES,"activity change, negative = growth inhibition [%]",Potency
Cc1cc(C)cc(OCC(=O)OCC(=O)NC2CCCC2)c1,7.16,
N#CCC(=O)NC1CCC(CC2CCC(NC(=O)CC#N)CC2)CC1 (stereo not given),-2.97,
COCc1cc(=O)n2[nH]c(C)c(-c3ccccc3)c2n1,-2.85,
Cc1[nH]n(-c2ccc(Cl)cc2)c(=O)c1/C=N/n1c(C)nc2ccccc2c1=O,,20.6 µM (active)
CSc1n[nH]c(-c2ccco2)n1,2.51,
Cc1ccc(NC(=O)c2oc3ccccc3c2C)c([N+](=O)[O-])c1,-17.7,
COc1cc2c(cc1OC)C(c1ccncc1)CC(=O)N2 (stereo not given),3.17,
CCn1c(CNC(=O)c2ccc(OC)c(OC)c2)nnc1SCC(=O)Nc1ccccc1,12.4,
COc1ccc(-c2cc(C(=O)N3CCN(c4ccc(F)cc4)CC3)no2)cc1,-2.11,
CN(C)N=Nc1ccc2nc[nH]c2c1,-13.5,
Cc1cc(C)c(NC(=O)CN2C(=O)NC(Cc3ccccc3)C2=O)c(C)c1 (stereo not given),-14.1,
CCOc1ccc(-c2cc3c(=O)n(CC(=O)NCc4ccc(OC)cc4)ccn3n2)cc1,-8.52,
Cc1ccc(S(=O)(=O)N2CC(O)C[C@H]2C(=O)OCC(=O)Nc2ccc(N3CCOCC3)cc2)cc1C (stereo not given in full),-0.832,
Cc1cccc2sc(N(CCCN(C)C)C(=O)CCS(=O)(=O)c3ccccc3)nc12,,1.84 µM (active)
Cc1ccc(NC(=O)CN(C)C(=O)c2ccc(Br)o2)cc1,-1.54,
CCOc1ccc(NC(=O)c2cn(C3CCCCC3)c(=O)c3c2c2ccccc2n3C)cc1,-28,
CCC(C(=O)Nc1ccc2c(c1)OCCO2)c1ccccc1 (stereo not given),-5.39,
CCOc1n[nH]c(-c2ccccc2)n1,-5.81,
CCOc1ccc(CN(C)C(=O)c2ccc(=O)[nH]c2)cc1,14.4,
CC1C(=O)Nc2ccc(S(=O)(=O)N3CCN(c4ccccc4F)CC3)cc2NC1=O (stereo not given),,9.2 µM (active)
CCOC(=O)[C@]12CCCC=C1N(CCC1=CCCCC1)C(=O)[C@H](CC(=O)NCCCOC)C2,,14.6 µM (active)
CC(C)(C)OC(=O)NC(Cc1ccccc1)C(=O)NC(CSC1CCCCO1)C(=O)NN (stereo not given),-3.48,
COc1ccccc1OCCOc1ccc(/C=C2\C(=N)N3N=C(C)SC3=NC2=O)cc1,5.82,
N#C[C@]1(S(=O)(=O)c2ccccc2)C[C@@H]2ON=C(c3cccc(Br)c3)[C@@H]2C1,,9.2 µM (active)
CC1=C(C(N)=O)C(c2ccc(Br)cc2)n2ncnc2N1 (stereo not given),35.2,
